Drawing on ChEMBL document CHEMBL2218924, “A broad activity screen in support of a chemogenomic map for kinase signalling research and drug discovery” (Biochem J, 2013), this text covers residual activity for one compound.

For assay [1], the target named is T1, Mitogen-activated protein kinase kinase kinase 7 (Homo sapiens) (UniProt O43318).
T1 sequence (whole entry): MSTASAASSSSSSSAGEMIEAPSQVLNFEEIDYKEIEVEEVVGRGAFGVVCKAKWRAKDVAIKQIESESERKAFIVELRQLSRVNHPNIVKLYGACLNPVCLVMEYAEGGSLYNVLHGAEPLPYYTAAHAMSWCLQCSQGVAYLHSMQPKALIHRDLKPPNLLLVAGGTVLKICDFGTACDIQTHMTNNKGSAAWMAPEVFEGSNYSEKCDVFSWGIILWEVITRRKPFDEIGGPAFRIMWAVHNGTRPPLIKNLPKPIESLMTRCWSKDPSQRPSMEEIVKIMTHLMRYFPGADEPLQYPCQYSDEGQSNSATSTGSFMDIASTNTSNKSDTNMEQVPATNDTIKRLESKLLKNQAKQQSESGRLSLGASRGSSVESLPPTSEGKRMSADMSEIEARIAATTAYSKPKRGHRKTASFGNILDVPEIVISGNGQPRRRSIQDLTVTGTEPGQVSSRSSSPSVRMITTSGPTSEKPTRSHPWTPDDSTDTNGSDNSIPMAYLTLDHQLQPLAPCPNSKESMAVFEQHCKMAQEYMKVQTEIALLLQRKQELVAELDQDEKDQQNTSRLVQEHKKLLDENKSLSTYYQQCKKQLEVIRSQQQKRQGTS
Conditions: at 1 µM.

Assay [2] concerns the target T1, Mitogen-activated protein kinase kinase kinase 7 (Homo sapiens). Conditions: at 10 µM.
In assay [3] the target is T2, Serine/threonine-protein kinase TAO1 (Homo sapiens) (UniProt Q7L7X3).
T2 sequence (whole entry): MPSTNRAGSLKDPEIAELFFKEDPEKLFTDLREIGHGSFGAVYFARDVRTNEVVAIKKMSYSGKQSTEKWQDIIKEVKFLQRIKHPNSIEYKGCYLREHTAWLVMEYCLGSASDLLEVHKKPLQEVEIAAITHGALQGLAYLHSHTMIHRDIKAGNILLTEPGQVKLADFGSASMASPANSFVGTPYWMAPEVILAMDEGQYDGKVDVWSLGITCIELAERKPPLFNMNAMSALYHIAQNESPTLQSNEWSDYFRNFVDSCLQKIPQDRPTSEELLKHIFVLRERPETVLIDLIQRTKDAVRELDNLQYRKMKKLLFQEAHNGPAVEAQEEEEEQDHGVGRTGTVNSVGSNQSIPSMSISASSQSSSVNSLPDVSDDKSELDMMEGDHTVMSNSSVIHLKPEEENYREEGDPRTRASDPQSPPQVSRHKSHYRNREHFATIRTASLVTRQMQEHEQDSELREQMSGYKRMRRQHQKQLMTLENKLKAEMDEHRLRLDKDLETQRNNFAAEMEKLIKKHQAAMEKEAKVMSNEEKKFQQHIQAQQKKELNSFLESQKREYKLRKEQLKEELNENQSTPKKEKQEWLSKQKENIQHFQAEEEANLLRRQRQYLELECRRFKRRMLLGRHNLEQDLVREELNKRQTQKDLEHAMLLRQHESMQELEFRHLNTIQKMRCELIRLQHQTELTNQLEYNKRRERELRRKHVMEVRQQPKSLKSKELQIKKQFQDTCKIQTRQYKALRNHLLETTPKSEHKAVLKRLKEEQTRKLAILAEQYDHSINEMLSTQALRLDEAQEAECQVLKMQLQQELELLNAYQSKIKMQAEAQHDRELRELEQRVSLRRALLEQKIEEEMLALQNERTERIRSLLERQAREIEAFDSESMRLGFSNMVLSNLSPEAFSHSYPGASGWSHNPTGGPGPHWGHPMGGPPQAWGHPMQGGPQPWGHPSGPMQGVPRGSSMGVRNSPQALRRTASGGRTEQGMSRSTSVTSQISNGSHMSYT
The following applies: at 1 µM.

Assay [4] deals with T2, Serine/threonine-protein kinase TAO1 (Homo sapiens). Conditions: at 10 µM.
Assay [5] concerns the target T3, Serine/threonine-protein kinase TAO2 (Homo sapiens) (UniProt Q9UL54).
T3 sequence (whole entry): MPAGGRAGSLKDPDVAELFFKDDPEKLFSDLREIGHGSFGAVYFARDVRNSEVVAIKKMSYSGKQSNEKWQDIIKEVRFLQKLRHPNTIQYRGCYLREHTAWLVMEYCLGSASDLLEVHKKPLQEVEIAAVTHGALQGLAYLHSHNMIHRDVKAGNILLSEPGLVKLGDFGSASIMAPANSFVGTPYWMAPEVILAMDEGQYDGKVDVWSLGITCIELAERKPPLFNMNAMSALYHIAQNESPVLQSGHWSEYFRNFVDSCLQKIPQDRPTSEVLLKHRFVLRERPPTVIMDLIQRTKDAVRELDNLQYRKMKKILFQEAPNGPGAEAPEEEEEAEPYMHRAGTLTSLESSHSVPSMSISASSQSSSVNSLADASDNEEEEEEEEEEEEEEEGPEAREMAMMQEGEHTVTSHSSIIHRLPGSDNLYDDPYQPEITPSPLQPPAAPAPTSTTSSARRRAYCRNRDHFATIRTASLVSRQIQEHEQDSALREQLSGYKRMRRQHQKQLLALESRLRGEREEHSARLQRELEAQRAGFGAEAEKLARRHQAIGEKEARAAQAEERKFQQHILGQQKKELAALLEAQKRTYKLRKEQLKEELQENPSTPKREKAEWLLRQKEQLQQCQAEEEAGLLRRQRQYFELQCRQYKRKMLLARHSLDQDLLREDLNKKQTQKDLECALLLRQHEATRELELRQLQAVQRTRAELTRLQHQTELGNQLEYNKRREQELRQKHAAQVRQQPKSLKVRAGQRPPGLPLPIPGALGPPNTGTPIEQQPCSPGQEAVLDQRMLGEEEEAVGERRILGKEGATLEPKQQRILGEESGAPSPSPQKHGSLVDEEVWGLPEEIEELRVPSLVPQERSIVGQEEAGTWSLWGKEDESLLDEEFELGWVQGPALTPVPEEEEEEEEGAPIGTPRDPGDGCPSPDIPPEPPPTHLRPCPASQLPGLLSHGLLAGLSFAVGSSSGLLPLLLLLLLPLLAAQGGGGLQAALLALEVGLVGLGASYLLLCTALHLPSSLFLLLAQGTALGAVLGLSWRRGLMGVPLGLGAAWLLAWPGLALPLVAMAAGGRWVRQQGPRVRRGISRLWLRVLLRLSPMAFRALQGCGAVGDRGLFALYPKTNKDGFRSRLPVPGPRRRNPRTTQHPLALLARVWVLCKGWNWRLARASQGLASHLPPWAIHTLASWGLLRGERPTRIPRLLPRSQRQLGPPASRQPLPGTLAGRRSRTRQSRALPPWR
Conditions: at 1 µM.

In assay [6] the target is T3, Serine/threonine-protein kinase TAO2 (Homo sapiens). Conditions: at 10 µM.
The target in assay [7] is T4, Serine/threonine-protein kinase TAO3 (Homo sapiens) (UniProt Q9H2K8).
T4 sequence (whole entry): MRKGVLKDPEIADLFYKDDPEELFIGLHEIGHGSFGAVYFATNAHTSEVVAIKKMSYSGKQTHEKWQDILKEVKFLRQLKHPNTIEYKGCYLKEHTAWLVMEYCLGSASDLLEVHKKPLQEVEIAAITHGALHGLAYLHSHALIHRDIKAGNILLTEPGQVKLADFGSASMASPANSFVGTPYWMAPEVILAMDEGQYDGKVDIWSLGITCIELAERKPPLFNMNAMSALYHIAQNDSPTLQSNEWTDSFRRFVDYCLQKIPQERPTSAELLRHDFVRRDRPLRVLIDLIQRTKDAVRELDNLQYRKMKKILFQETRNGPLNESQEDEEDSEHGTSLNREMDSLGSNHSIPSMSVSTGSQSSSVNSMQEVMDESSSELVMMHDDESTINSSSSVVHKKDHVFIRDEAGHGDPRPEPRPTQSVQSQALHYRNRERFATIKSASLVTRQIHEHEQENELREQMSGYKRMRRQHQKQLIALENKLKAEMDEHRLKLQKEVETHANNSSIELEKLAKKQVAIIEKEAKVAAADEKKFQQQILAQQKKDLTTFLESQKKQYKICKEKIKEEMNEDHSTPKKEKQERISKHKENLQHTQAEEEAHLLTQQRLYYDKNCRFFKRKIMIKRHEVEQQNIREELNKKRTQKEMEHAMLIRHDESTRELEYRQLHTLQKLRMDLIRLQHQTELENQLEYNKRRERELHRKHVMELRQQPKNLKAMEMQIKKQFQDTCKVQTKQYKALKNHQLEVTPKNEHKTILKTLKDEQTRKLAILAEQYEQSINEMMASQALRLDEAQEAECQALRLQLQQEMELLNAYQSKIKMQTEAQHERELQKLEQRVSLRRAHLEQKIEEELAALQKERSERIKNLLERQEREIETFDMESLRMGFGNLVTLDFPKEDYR
Conditions: at 1 µM.

Assay [8] addresses T4, Serine/threonine-protein kinase TAO3 (Homo sapiens). The following applies: at 10 µM.
Assay [9] deals with T5, Serine/threonine-protein kinase TBK1 (Homo sapiens) (UniProt Q9UHD2).
T5 sequence (whole entry): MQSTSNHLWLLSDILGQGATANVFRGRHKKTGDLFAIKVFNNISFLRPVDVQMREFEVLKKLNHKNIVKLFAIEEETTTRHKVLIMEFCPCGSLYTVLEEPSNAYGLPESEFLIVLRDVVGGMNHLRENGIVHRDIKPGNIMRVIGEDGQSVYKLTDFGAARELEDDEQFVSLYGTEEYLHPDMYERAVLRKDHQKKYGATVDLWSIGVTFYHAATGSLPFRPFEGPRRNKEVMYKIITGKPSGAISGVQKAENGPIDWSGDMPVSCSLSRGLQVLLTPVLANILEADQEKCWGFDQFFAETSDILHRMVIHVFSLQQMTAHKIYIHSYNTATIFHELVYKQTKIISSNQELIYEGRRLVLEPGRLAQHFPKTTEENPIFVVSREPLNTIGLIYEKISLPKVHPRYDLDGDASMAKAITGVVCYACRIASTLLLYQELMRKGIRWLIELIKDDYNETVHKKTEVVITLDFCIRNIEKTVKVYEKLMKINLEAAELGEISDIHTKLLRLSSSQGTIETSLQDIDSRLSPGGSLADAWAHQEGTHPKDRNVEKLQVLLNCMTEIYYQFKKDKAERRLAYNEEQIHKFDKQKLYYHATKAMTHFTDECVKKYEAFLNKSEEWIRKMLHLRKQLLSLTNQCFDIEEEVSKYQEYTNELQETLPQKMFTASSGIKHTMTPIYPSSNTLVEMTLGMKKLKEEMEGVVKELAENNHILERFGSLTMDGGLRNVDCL
Conditions: at 1 µM.

Assay [10] concerns the target T5, Serine/threonine-protein kinase TBK1 (Homo sapiens). Conditions: at 10 µM.
The target of assay [11] is T6, TGF-beta receptor type-1 (Homo sapiens) (UniProt P36897).
T6 sequence (whole entry): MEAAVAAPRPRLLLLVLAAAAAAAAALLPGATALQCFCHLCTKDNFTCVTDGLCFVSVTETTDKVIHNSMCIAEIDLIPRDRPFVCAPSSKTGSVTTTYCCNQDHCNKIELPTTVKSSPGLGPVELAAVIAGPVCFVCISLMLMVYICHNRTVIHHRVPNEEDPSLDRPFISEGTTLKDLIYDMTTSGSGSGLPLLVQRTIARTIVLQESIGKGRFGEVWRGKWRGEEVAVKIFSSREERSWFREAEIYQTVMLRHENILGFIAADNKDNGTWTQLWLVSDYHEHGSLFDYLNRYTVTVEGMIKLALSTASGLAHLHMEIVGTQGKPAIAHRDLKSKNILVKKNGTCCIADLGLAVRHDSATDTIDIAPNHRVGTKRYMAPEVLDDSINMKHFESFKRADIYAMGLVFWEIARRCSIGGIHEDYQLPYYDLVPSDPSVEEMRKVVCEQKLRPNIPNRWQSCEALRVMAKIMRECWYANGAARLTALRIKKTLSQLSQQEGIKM
The following applies: at 1 µM.

Assay [12] addresses T6, TGF-beta receptor type-1 (Homo sapiens). Conditions: at 10 µM.
The target of assay [13] is Insulin-like growth factor 1 receptor (Homo sapiens) (UniProt P08069). The following applies: at 1 µM.
Assay [14] has the same target. The following applies: at 10 µM.
Assay [15] has as its target Insulin receptor (Homo sapiens) (UniProt P06213). Conditions: at 1 µM.

The structures appear in SMILES notation.

Insulin-like growth factor 1 receptor (Homo sapiens), sequence (P08069 31-736 limits assumed): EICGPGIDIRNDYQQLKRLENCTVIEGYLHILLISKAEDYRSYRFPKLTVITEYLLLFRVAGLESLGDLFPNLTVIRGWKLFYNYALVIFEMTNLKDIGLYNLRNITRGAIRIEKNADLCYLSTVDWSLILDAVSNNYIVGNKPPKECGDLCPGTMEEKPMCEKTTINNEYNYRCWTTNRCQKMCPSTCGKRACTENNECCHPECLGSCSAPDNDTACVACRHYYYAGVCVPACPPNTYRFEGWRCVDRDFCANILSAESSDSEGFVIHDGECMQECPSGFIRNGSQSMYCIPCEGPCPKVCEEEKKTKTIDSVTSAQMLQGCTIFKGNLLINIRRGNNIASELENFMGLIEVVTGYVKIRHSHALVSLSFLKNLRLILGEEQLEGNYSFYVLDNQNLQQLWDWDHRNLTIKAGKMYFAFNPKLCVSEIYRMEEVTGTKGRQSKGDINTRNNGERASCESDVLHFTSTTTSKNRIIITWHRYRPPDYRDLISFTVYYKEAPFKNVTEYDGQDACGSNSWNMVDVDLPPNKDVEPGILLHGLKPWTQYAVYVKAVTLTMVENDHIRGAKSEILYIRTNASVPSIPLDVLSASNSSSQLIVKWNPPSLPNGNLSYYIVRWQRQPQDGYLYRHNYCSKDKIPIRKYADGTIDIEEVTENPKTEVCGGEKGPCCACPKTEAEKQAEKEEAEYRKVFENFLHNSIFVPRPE
Insulin-like growth factor 1 receptor (Homo sapiens), sequence (P08069 741-1367 limits assumed): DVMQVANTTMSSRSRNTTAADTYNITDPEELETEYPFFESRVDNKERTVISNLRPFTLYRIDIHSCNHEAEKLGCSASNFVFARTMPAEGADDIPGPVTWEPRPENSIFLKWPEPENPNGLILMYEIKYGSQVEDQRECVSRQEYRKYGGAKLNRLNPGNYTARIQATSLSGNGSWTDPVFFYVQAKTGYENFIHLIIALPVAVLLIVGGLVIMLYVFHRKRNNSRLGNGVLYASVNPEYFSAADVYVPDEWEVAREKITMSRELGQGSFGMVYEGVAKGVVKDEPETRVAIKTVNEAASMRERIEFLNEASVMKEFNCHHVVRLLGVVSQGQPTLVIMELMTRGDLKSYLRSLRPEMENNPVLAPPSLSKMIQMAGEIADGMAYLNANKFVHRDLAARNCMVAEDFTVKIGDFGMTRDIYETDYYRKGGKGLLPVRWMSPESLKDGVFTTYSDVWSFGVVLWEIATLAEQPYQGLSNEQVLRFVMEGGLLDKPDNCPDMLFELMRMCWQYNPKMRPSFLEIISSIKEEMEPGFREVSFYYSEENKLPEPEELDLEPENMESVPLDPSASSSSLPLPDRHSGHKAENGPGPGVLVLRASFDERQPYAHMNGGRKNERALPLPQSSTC
Insulin receptor (Homo sapiens), sequence (P06213 28-758 limits assumed): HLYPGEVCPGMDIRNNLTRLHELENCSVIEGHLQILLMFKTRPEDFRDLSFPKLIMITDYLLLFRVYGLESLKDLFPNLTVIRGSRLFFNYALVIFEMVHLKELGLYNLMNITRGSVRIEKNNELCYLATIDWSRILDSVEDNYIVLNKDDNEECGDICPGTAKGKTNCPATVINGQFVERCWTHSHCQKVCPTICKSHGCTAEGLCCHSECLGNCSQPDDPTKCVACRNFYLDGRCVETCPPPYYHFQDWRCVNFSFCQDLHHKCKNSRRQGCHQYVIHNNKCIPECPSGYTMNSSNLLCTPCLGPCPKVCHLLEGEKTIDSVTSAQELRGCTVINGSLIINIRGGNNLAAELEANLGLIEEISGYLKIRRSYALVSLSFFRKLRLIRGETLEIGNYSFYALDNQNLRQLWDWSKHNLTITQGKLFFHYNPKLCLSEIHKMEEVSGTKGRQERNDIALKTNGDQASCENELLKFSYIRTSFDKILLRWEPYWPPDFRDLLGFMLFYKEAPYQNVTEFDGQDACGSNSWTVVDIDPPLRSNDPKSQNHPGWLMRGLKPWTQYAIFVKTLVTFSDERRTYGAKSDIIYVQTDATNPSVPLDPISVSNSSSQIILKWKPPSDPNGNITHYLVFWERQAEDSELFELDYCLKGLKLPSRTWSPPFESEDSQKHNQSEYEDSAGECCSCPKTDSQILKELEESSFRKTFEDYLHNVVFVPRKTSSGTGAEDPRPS
Insulin receptor (Homo sapiens), sequence (P06213 763-1382 limits assumed): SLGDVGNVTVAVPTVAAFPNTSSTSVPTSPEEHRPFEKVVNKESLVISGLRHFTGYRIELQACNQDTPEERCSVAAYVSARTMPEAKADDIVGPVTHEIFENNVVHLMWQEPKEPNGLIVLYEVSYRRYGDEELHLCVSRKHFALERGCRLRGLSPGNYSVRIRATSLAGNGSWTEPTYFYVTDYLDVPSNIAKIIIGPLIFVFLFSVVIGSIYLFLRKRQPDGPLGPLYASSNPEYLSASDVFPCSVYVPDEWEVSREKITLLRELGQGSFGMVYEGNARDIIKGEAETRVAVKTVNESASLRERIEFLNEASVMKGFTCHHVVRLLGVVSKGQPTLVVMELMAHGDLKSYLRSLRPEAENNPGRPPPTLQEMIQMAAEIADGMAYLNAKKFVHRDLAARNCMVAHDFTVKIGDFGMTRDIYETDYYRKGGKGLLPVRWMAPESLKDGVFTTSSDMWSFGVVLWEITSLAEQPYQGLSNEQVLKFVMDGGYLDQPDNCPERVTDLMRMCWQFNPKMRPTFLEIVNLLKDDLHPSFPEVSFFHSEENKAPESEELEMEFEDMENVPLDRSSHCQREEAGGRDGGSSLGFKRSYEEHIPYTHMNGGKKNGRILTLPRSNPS

As to `c1ccc(-c2n[nH]cc2-c2ccnc3ccccc23)nc1`, the residual activity in assay [1] is 91%; in [2], 71%; in [3], 107%; in assay [4] it was 95%; in assay [5] it was 103%; in assay [6], 86%. For the same compound, the residual activity stood at 91% in assay [7]; 84% in [8]; 71% in assay [9]; 66% in assay [10]; 6% in [11]; 0% in assay [12]. In addition, the residual activity in [13] was 99%; in assay [14], 82%; in assay [15], 108%.
